Compound activity: PubChem, National Center for Advancing Translational Sciences (NCATS)
TRHR ag – agonists of human TRH receptor | P34981 | TRHR cells, calcium flux fluo-8, FDSS agonist mode | activation, % at 2 µM | 0.18% of 360,000 active; also: 0% is about no effect
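Agonist-mode FDSS calcium read (Ex 480/Em 530, 1 s cycles) in 1536-well TRHR cells with fluo-8 dye, after 10-cycle baseline and 23 nL compound addition; TRH at EC20 (10 nM final) added afterwards for the enhancer phase.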
USP1-UAF1 inh – blocks the human USP1/UAF1 deubiquitinase complex; O94782; recombinant USP1/UAF1, Ub-Rhodamine cleavage fluorescence; Potency, µM (titrated, usually from 57.1 µM), for inactives: at the top dose activity change, negative = inhibition, hits mostly inhibitors; 0.23% of 390,000 active; AID 743255; active = well fitted inhibition curve with a large enough effect; inconclusive = small, poorly fitted or top-dose-only effect; inactive = no such curve, though single readings can be large or run the other way; also: potency is read from the fitted curve at half-maximal effect; % is scaled to controls: 0 for no effect and ±100 for the full control effect; nearly all actives have a fitted effect of over 60% in size
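1 nM enzyme complex + cpd, 15 min RT; start with Ub-Rho 150nM final; kinetic fluorescence ex 480/em 540, 6 reads q60 s. Buffer 50mM HEPES pH 7.8, 0.5mM EDTA, 0.1 mg/ml BSA, 1mM TCEP, 0.01% Tween-20.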
D1 ag – activates the human D1 dopamine receptor; P21728; HEK293 T-REx D1 cells, calcium flux, agonist mode; activation, % at 2 µM; 1% of 360,000 active; AID 504660; also: 0% is about no effect
Target sequence (P21728 whole entry, looked up): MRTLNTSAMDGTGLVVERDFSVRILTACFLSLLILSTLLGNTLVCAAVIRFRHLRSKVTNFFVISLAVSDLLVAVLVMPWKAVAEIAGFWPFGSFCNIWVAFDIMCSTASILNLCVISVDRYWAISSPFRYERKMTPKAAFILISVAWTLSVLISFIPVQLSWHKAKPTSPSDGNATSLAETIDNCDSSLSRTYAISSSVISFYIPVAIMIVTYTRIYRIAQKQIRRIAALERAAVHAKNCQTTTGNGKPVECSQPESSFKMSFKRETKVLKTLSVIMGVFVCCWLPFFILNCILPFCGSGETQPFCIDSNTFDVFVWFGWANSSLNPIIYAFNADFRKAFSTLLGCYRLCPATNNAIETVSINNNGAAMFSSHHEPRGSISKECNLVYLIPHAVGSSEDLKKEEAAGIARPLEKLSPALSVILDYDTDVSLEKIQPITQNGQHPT
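Agonism was scored from calcium flux recorded over 180 s (1 read/s) after pintool compound addition, following a 10-cycle baseline. Cells were inducible force-coupled HEK293 TREx D1, plated overnight at 30 C and loaded with no-wash calcium dye.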
D1 antagonist – human D1 dopamine receptor antagonism; HEK293 TREx D1 cells, calcium flux, dopamine EC80; active compounds read low; 3.2% of 360,000 active; P21728; activity change, negative = inhibition, % at 10 µM; in the data active = activity change below about -30%; also: % is scaled to controls: 0 for no effect and ±100 for the full control effect
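Compound effects on dopamine-evoked calcium signalling were measured in tetracycline-induced HEK293 Trex D1 cells. Dopamine at EC80 followed a 180 s compound pre-read, and fluorescence was tracked kinetically for 180 s more.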
D1 potentiator – potentiators of human D1 dopamine receptor. P21728. HEK293 TREx D1 cells, calcium flux, dopamine EC20 potentiation. potentiation, % at 10 µM. 0.036% of 360,000 active. AID 504651; in the data active = potentiation above about 30%; also: 0% is about no effect
TRHR PAM – TRH receptor (human) allosteric enhancement; 0.66% of 360,000 active; TRHR cells, fluo-8 calcium fluorescence, EC20 TRH enhancement; AID 493056; enhancement, % at 2 µM; in the data active = enhancement above about 30%; also: 0% is about no effect
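TRHR-expressing cells loaded with fluo-8 calcium dye were read kinetically (ex 480/em 530) during compound addition, then stimulated with an EC20 of TRH (10 nM final). Enhancement of the Gq-mediated intracellular calcium response was scored.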
* marks the source's active call; other numbers are inactive results; ? = inconclusive; . = not tested or not shown; ! = a repeat was not active. Only some compounds are listed: those with a hit (about 4.4% of all), similar ones and a draw of the others. Rule as the data show it, unless noted: active = activation above about 30%; inactive = the rest.

SMILES	TRHR ag	USP1-UAF1 inh	D1 ag	D1 antagonist	D1 potentiator	TRHR PAM
Cc1cc(C(=O)CN2C(=O)NC(C)(c3cccc(Br)c3)C2=O)c(C)n1Cc1ccco1 (configuration not stated)	0	-5%	2	-37*	4	20
COc1ccc(Nc2ncnc3onc(C)c23)c(OC)c1	0	-10%	0	-1	2	4
O=c1oc2c3c4c(cc2c(C(F)(F)F)c1CCN1CCOCC1)CCCN4CCC3	95*	6.3µM*	178*	17	-1	4
CCOc1ccc(NC(=O)CSc2oc(-c3ccc(F)cc3)nc2S(=O)(=O)c2ccc(C)cc2)cc1	0	4%	2	5	-1	-5
O=C(Nc1ccncc1)C1c2ccccc2Oc2ccccc21	-1	-21%	44*	39	-5	2
COc1cc(OC)c(NC(=O)c2c(N3CCCC3=O)c3cc(C)ccc3n2C)cc1Cl	0	?	-2	-88*	-4	3
O=C(CSc1ccc2nc(-c3ccccc3)cn2n1)Nc1ccccc1C(F)(F)F	-1	-17%	0	-71*	-3	6
COc1cc(C)c(C(=O)Oc2cc(C)c(C(=O)O)c(O)c2C)c(OC)c1C	0	0%	-2	-66*	-5	4
COc1ccc(NS(=O)(=O)c2cc3c(cc2C)NC(=O)CO3)c(OC)c1	0	-15%	5	-58*!	-10	5
COc1ccc(NC(=O)CCn2c(=O)c3cccn3c3cccnc32)c(OC)c1	0	4%	2	13	0	2
COc1cccc(NC(=O)c2cc3cccc(OC)c3o/c2=N\O)c1	-1	.	3	14	1	0
CCOc1ccc(NC(=O)c2sc(-n3nc(C)c(CCC(C)C)c3C)nc2C)cc1	1	-19%	3	-11	-1	24
COc1ccccc1/C=C/C=C1\Oc2c(ccc(O)c2CN(C)C)C1=O	17	25µM*	103*	9	-12	1
CCN1C=C(Cc2ccc(F)cc2)C2=C(C1)C(c1ccc(F)cc1)C(C#N)=C(N)O2 (configuration not stated)	0	-21%	2	-55*	-6	0
Cc1nnc2ccc(-c3cccc(NS(=O)(=O)c4ccccc4Cl)c3)nn12	0	3%	6	-16	2	36*
Cc1[nH]nc2c1C(c1ccsc1C)C(C#N)=C(N)O2 (configuration not stated)	0	-4%	1	4	0	9
CCn1nc(C(=O)NNC(=O)COc2ccc(OC)cc2)c2ccccc2c1=O	0	-19%	0	-1	-5	24
CSc1ccc(CCNC(=O)c2csc3c2CCCCC3)cc1	1	-6%	12	-38*	-1	-2
Cc1ccc(N2C(=O)CSC23C(=O)N(CC(=O)Nc2ccccc2F)c2ccccc23)cc1C (configuration not stated)	-1	?	9	-32*	-4	4
Cc1ccc(NC(=O)CSCn2nnc3c(=O)[nH]c(Cc4ccc(F)cc4)nc32)c(C)c1	-1	-18%	3	-11	0	4
